Laboratory results from PubChem BioAssay (NCI).
Compounds without any hit were thinned out: in the full panel of roughly 79,000, 15% have a hit. Cut-off read from the data, not from the text of the source: active = growth inhibition above about 70%; inactive = the rest.

Tests used:
[1] = NCI Yeast Anticancer Drug Screen. Data for the rad50 strain (AID 155);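 note: 0% = growth of vehicle-only cultures of the same strain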; settings: S. cerevisiae rad50 strain growth inhibition; at 50.0 µM; stronger effect = higher value
Method in brief: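 Cells are treated with compound, grown, and their growth is then scored against vehicle-only cultures of the same repair-deficient yeast strain.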

[2] = NCI Yeast Anticancer Drug Screen. Data for the mec2-1 strain (AID 157); settings: S. cerevisiae mec2-1 strain, at 50.0 µM, stronger effect = higher value
Method in brief: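 Compounds were applied to mec2-1 yeast cells. Their growth was then compared with that of vehicle-treated cultures to give growth inhibition.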

[3] = NCI Yeast Anticancer Drug Screen. Data for the sgs1 mgt1 strain (AID 161);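 note: 0% = growth of cultures given vehicle only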; settings: S. cerevisiae sgs1 mgt1 strain, at 50.0 µM, stronger effect = higher value
Method in brief: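 Compounds are added to genetically altered yeast, and growth is compared with cultures given vehicle alone to give percent inhibition.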

[4] = NCI Yeast Anticancer Drug Screen. Data for the cln2 rad14 strain (AID 165);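 note: 0% = growth equal to vehicle treated cultures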; settings: S. cerevisiae cln2 rad14 strain, at 50.0 µM, stronger effect = higher value
Method in brief: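 Strain: cln2 rad14 yeast, altered in cell cycle control and DNA damage repair. Read-out: growth inhibition vs vehicle.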

[5] = NCI Yeast Anticancer Drug Screen. Data for the bub3 strain (AID 167); settings: S. cerevisiae bub3 mutant strain, at 50.0 µM, stronger effect = higher value
Method in brief: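 Part of a panel of yeast mutants defective in DNA damage repair or cell cycle regulation. Each strain is grown with compound, and inhibition is calculated relative to solvent-treated cultures.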

[6] = NCI Yeast Anticancer Drug Screen. Data for the mlh1 rad18 strain (AID 175); settings: S. cerevisiae mlh1 rad18 strain growth inhibition; at 50.0 µM; stronger effect = higher value
Method in brief: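 A repair-deficient yeast strain is exposed to test compound, and growth is scored relative to vehicle-treated controls.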

Measured: growth inhibition

Cn1/c(=N\N=C\c2ccccc2OCCO)sc2ccccc21
inactive: [1] -2.7% | [2] 17.9% | [3] 18.8% | [4] 9.7% | [5] 26.4% | [6] 4.3%

COc1cccc(N=CNc2cccc(OC)c2)c1
inactive: [1] -36.2% | [2] -34.7% | [3] -17.4% | [4] 8.55% | [5] -11.8% | [6] -27.9%

CC(=O)N=c1ccc2nc3c(cc(N)c4ccccc43)oc-2c1
inactive: [1] 25.4% | [2] 13.2% | [3] 27.6% | [4] 20.9% | [5] 40.5% | [6] 33.8%

C=CCC(O)C=C (centres undefined)
inactive: [1] 10.3% | [2] -14.9% | [3] 5.4% | [4] -0.8% | [5] -5.35% | [6] 12.4%

COc1ccc(Nc2cc(Cl)ccc2C(=O)O)cn1
inactive: [1] 4.25% | [2] 0.6% | [3] -6.95% | [4] 17.9% | [5] 5.3% | [6] -4.55%

COc1ccc2c(c1)Nc1ccccc1S2
inactive: [1] -23.9% | [2] -23.5% | [3] -26.6% | [4] -1.6% | [5] -14.6% | [6] -16.2%

C[n+]1cc2cc3c(cc2c2ccccc21)OCO3
inactive: [1] 23.5% | [2] 35% | [3] 30% | [4] 13.1% | [5] 26.9% | [6] 39.5%

CCCc1cccc(CCC)c1NC(=O)Nc1cc(Cl)cc(Cl)c1
inactive: [1] 37.5% | [2] 19.9% | [3] 47.5% | [4] 37% | [5] 44% | [6] 23.6%

CC(C)N(CCCC#N)C(C)C
inactive: [1] 9.9% | [2] -11.6% | [3] -5.25% | [4] 10.4% | [5] -17.2% | [6] 8.05%

CCOC(=O)Nc1nccs1
inactive: [1] -13.7% | [2] 7.9% | [3] -5.3% | [4] -37% | [5] -2.6% | [6] -4.6%

CCCCCCCCCCCCSC1=C(Cl)C(=O)C(OC)=C(OC)C1=O
inactive: [1] 23.3% | [2] -18.1% | [3] 1.5% | [4] 4.75% | [5] -7.2% | [6] 38%

CN(C)Cc1ccccn1
inactive: [1] 1.1% | [2] -17% | [3] -4.25% | [4] -5.75% | [5] -13.4% | [6] 2.55%

CC(C)(N)CO[C@H]1C[C@H]2CC[C@@]1(C)C2(C)C
inactive: [1] 11.8% | [2] -5.7% | [3] 2.4% | [4] -26.4% | [5] 10.2% | [6] -6.15%

CCC12OC(COc3ccccc3)CN1CCN2c1ccccc1 (centres undefined)
inactive: [1] -12.2% | [2] -6.15% | [3] -10.7% | [4] 3.15% | [5] -15.1% | [6] -11.5%

Cc1ccc2nc(N)nnc2c1
inactive: [1] -5.9% | [2] -34.1% | [3] 3.9% | [4] 20.8% | [5] -17.1% | [6] -3.15%

CN(C)c1ccc(/C=C/C(=O)c2ccc(NC(N)=O)cc2)cc1
inactive: [1] -8.35% | [2] 1.9% | [3] -4.5% | [4] -51.6% | [5] -18% | [6] -8%

S=C(NCc1ccccc1)N1CCC(CCCC2CCN(C(=S)NCc3ccccc3)CC2)CC1
inactive: [1] -9.45% | [2] -32.1% | [3] -3.6% | [4] 6% | [5] 2.85% | [6] -7.35%

CC(C)(C)NCCC(O)c1cc(C(F)(F)F)nc2c(C(F)(F)F)cccc12 (centres undefined)
inactive: [1] -4.3% | [2] -36.1% | [3] -22.4% | [4] 21.1% | [5] -11.9% | [6] 0.15%

OCCc1ccc(Cl)cc1
inactive: [1] 10.8% | [2] 8.15% | [3] 9.7% | [4] 15.3% | [5] -1.3% | [6] 7.9%

CCCNS(=O)(=O)c1ccc(Cl)cc1
inactive: [1] 20.1% | [2] -2.9% | [3] -0.45% | [4] 1.55% | [5] -4.75% | [6] -3.7%

CC(=O)C[n+]1ccc(C)cc1Sc1ccccc1C
inactive: [1] 8.4% | [2] -18.1% | [3] 6.85% | [4] 4.4% | [5] -3.35% | [6] 33.8%

O=C(OC1CCCC1)c1ccccc1Cl
inactive: [1] 23.9% | [2] 8.75% | [3] 3.75% | [4] -21.7% | [5] -2.3% | [6] 23.2%

Nc1ccc2c(c1)Cc1cc(N)c(N)cc1-2
inactive: [1] 10.8% | [2] -7.75% | [3] 10.9% | [4] -18.7% | [5] -3.8% | [6] 5.8%

CCOc1ccncc1[N+](=O)[O-]
inactive: [1] 5.5% | [2] 13.1% | [3] 3.25% | [4] -7% | [5] 10.1% | [6] 5%

Nc1nc(Cl)cc(Cl)n1
inactive: [1] 6.65% | [2] 3.15% | [3] 0% | [4] 5.05% | [5] 2.85% | [6] 3.25%

COCC(N)=O
inactive: [1] 31.2% | [2] -17.9% | [3] 15.2% | [4] -5.1% | [5] 5.2% | [6] 13.8%

COC(CCCl)c1ccc(Cl)cc1 (centres undefined)
inactive: [1] 4.7% | [2] -43% | [3] -10.8% | [4] -4.5% | [5] -5.35% | [6] 26.8%

O=C(O)CSCC(=O)Nc1cc(C(F)(F)F)ccc1Cl
inactive: [1] -28.1% | [2] -36.6% | [3] -25.8% | [4] -22.9% | [5] -11.3% | [6] -11.2%

C/C(Cc1ccccc1)=N\O
inactive: [1] 3.75% | [2] 3.1% | [3] -20.6% | [4] 19.8% | [5] -7.95% | [6] 7.25%

CC1=CC(=Nc2ccc(N(C)C)cc2)C=C(C)C1=O
inactive: [1] -14.5% | [2] -21.1% | [3] -5.1% | [4] -38.1% | [5] 20.2% | [6] -12.4%

ClCC(Cl)[C@@H]1CC2C=CC1C2 (some centres undefined)
inactive: [1] 2.85% | [2] -3.65% | [3] 10.3% | [4] 15.6% | [5] 11.2% | [6] -6.1%

CCOC(=O)c1ccc(NC(C)=O)o1
inactive: [1] -10.3% | [2] 11.3% | [3] -3.35% | [4] -23.1% | [5] -5.35% | [6] 11.1%

CN(C)c1ncnc2c1cnn2C
inactive: [1] -9.55% | [2] -0.6% | [3] 9.3% | [4] -13.6% | [5] -0.7% | [6] 2.65%

CCOS(=O)(=O)c1ccc([N+](=O)[O-])cc1
inactive: [1] 7.35% | [2] 5.95% | [3] 4.5% | [4] 5.15% | [5] 5.2% | [6] 5.8%
